Drawing on PubChem BioAssay (NCI), this text covers growth inhibition for 9 compounds.

The panel holds about 79,000 compounds, 15% with a hit somewhere; the sample as a whole holds those more often. Values without a mark were called inactive. Active and inactive are the calls of the source. No stated cut-off is given here; in the data, active means growth inhibition above about 70%; inactive means the rest.

The nature of assay [1]: NCI Yeast Anticancer Drug Screen. Data for the rad50 strain (AID 155).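 Further: 0% = growth of vehicle-only cultures of the same strain.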 The conditions noted are these: S. cerevisiae rad50 strain growth inhibition, hits give high values. The essentials: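 Inhibition values express reduced yeast growth in compound-treated cultures relative to vehicle-treated controls.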
A short description of assay [2]: NCI Yeast Anticancer Drug Screen. Data for the mec2-1 strain (AID 157). The note with it: S. cerevisiae mec2-1 strain, hits give high values. The procedure, abridged: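 Yeast mec2-1 mutant treated with compound. Readout: growth inhibition vs vehicle controls.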
Assay [3] in a line: NCI Yeast Anticancer Drug Screen. Data for the sgs1 mgt1 strain (AID 161).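 Further: 0% = growth of cultures given vehicle only.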 The conditions noted are these: S. cerevisiae sgs1 mgt1 strain, hits give high values. The procedure, abridged: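 Genetically altered yeast, compound exposure, growth inhibition relative to vehicle.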
The nature of assay [4]: NCI Yeast Anticancer Drug Screen. Data for the cln2 rad14 strain (AID 165).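 Further: 0% = growth equal to vehicle treated cultures.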 The conditions noted are these: S. cerevisiae cln2 rad14 strain, hits give high values. The essentials: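 cln2 rad14 yeast strain; compound exposure; growth inhibition read vs vehicle controls.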
Assay [5] is described as follows: NCI Yeast Anticancer Drug Screen. Data for the bub3 strain (AID 167). The note with it: S. cerevisiae bub3 mutant strain, hits give high values. The procedure, abridged: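 Steps: expose the mutant yeast strain to compound; grow alongside vehicle-treated cultures; measure growth; express inhibition against the vehicle cultures.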
A short description of assay [6]: NCI Yeast Anticancer Drug Screen. Data for the mlh1 rad18 strain (AID 175). The note with it: S. cerevisiae mlh1 rad18 strain growth inhibition, hits give high values. The procedure, abridged: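 Yeast w/ defined DNA-repair lesions; compound exposure; growth vs vehicle controls → % inhibition.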
The mark [7] stands for this setting: at 5.0 µM (retest, dose inferred, filed as 0.5).
[8] abbreviates: at 50.0 µM (retest, dose inferred, filed as 5.0).

Turning to `CC1(C)/C=C/C2=Nc3cc(Br)c(Br)c(Br)c3C23CC(=O)N3/C=C(\Cl)c2nc(Br)[nH]c21` (configuration not stated), the growth inhibition is 22% in assay [1] (setting [7]); 97% (active) in assay [1] (setting [8]); 92% (active) in assay [1] (at 50.0 µM); 15% in assay [2] (setting [7]); 96% (active) in assay [2] (setting [8]); 93.8% (active) in assay [2] (at 50.0 µM). Further, the growth inhibition in assay [3] (setting [7]) was 32%; in assay [3] (setting [8]), 98% (active); in assay [3] (at 50.0 µM), 93.8% (active); in assay [4] (setting [7]), 29%; in assay [4] (setting [8]), 98% (active); in assay [4] (at 50.0 µM), 91.7% (active). Besides, the growth inhibition was 12% in assay [5] (setting [7]); 98% (active) in assay [5] (setting [8]); 93% (active) in assay [5] (at 50.0 µM); -11% in assay [6] (setting [7]); 98% (active) in assay [6] (setting [8]); 92.5% (active) in assay [6] (at 50.0 µM).

For `CC/C(=N\OC(=O)Nc1ccccc1)c1ccc(OC(=O)Nc2ccccc2)cc1`, the growth inhibition in assay [1] (setting [7]) is 4%; in assay [1] (setting [8]) it was 22%; in assay [1] (at 50.0 µM), 60.5%; in assay [2] (setting [7]) it was -7%; in assay [2] (setting [8]), 58%; in assay [2] (at 50.0 µM), 55%. The growth inhibition in assay [3] (setting [7]) was 2%; in assay [3] (setting [8]), 46%; in assay [3] (at 50.0 µM), 76.8% (active); in assay [4] (setting [7]) it was -4%; in assay [4] (setting [8]), 7%; in assay [4] (at 50.0 µM), 49.6%. The growth inhibition was 1% in assay [5] (setting [7]); 48% in assay [5] (setting [8]); 33.1% in assay [5] (at 50.0 µM); 2% in assay [6] (setting [7]); 24% in assay [6] (setting [8]); 76.1% (active) in assay [6] (at 50.0 µM).

For `COC(=S)S`, the growth inhibition in assay [1] (setting [7]) was 3%; in assay [1] (setting [8]), 1%; in assay [1] (at 50.0 µM), 41.9%; in assay [2] (setting [7]) it was -2%; in assay [2] (setting [8]), 0%; in assay [2] (at 50.0 µM), 18.7%. The growth inhibition is 5% in assay [3] (setting [7]); 0% in assay [3] (setting [8]); -11.4% in assay [3] (at 50.0 µM); -4% in assay [4] (setting [7]); -2% in assay [4] (setting [8]); -45.5% in assay [4] (at 50.0 µM). The growth inhibition was -3% in assay [5] (setting [7]); -5% in assay [5] (setting [8]); 15.6% in assay [5] (at 50.0 µM); 1% in assay [6] (setting [7]); 6% in assay [6] (setting [8]); -24.7% in assay [6] (at 50.0 µM).

`NCc1ccccc1-c1c2nc(c(-c3ccccc3CN)c3ccc([nH]3)c(-c3ccccc3CN)c3nc(c(-c4ccccc4CN)c4ccc1[nH]4)C=C3)C=C2`: the growth inhibition in assay [1] (setting [7]) is 41%; in assay [1] (setting [8]) it was 84% (active); in assay [1] (at 50.0 µM), 79% (active); in assay [2] (setting [7]) it was 34%; in assay [2] (setting [8]), 83% (active); in assay [2] (at 50.0 µM), 83% (active). For the same compound, the growth inhibition in assay [3] (setting [7]) was 37%; in assay [3] (setting [8]), 82% (active); in assay [3] (at 50.0 µM), 86.2% (active); in assay [4] (setting [7]) it was 32%; in assay [4] (setting [8]), 66%; in assay [4] (at 50.0 µM) it was 78.8% (active). Further, the growth inhibition was 37% in assay [5] (setting [7]); 90% (active) in assay [5] (setting [8]); 79.7% (active) in assay [5] (at 50.0 µM); 54% in assay [6] (setting [7]); 84% (active) in assay [6] (setting [8]); 76.2% (active) in assay [6] (at 50.0 µM).

Regarding `CC(C)=CC1C(COC(=O)CCl)C1(C)C` (configuration not stated), the growth inhibition in assay [1] (setting [7]) is -6%; in assay [1] (setting [8]) it was 8%; in assay [1] (at 50.0 µM), 1.85%; in assay [2] (setting [7]), 3%; in assay [2] (setting [8]), 0%; in assay [2] (at 50.0 µM), 44.8%. Also, the growth inhibition in assay [3] (setting [7]) was -2%; in assay [3] (setting [8]) it was 3%; in assay [3] (at 50.0 µM), -12.3%; in assay [4] (setting [7]) it was 0%; in assay [4] (setting [8]), -11%; in assay [4] (at 50.0 µM) it was -29.4%. The growth inhibition is 2% in assay [5] (setting [7]); -5% in assay [5] (setting [8]); 36.1% in assay [5] (at 50.0 µM); -2% in assay [6] (setting [7]); 5% in assay [6] (setting [8]); -23.6% in assay [6] (at 50.0 µM).

Take `CC1(C)CC(=O)C(C(c2ccc3c(c2)OCO3)N2CCOCC2)C(=O)C1` (configuration not stated): the growth inhibition in assay [1] (setting [7]) is -22%; in assay [1] (setting [8]), -17%; in assay [1] (at 50.0 µM), 99.2% (active); in assay [2] (setting [7]), 9%; in assay [2] (setting [8]), -13%; in assay [2] (at 50.0 µM) it was 99.5% (active). Further, the growth inhibition in assay [3] (setting [7]) was -21%; in assay [3] (setting [8]), 4%; in assay [3] (at 50.0 µM), 99.3% (active); in assay [4] (setting [7]), -9%; in assay [4] (setting [8]) it was 3%; in assay [4] (at 50.0 µM) it was 98.2% (active). Moreover, the growth inhibition in assay [5] (setting [7]) is 20%; in assay [5] (setting [8]) it was -11%; in assay [5] (at 50.0 µM), 98.8% (active); in assay [6] (setting [7]), -26%; in assay [6] (setting [8]), -27%; in assay [6] (at 50.0 µM), 99.1% (active).

With `O=[N+]([O-])c1ccc(S(=O)(=O)Cc2ccccc2)c2nonc12`, the growth inhibition in assay [1] (setting [7]) was 6%; in assay [1] (setting [8]), 99% (active); in assay [1] (at 50.0 µM), 99% (active); in assay [2] (setting [7]), 11%; in assay [2] (setting [8]), 99% (active); in assay [2] (at 50.0 µM) it was 98.8% (active). Further, the growth inhibition was 10% in assay [3] (setting [7]); 99% (active) in assay [3] (setting [8]); 99% (active) in assay [3] (at 50.0 µM); -11% in assay [4] (setting [7]); 98% (active) in assay [4] (setting [8]); 96.3% (active) in assay [4] (at 50.0 µM). The growth inhibition is 2% in assay [5] (setting [7]); 99% (active) in assay [5] (setting [8]); 98.4% (active) in assay [5] (at 50.0 µM); 6% in assay [6] (setting [7]); 99% (active) in assay [6] (setting [8]); 98.2% (active) in assay [6] (at 50.0 µM).

Take `O=C(O)c1ccc(OCc2ccccc2)c(Cl)c1`: the growth inhibition in assay [1] (setting [7]) is 16%; in assay [1] (setting [8]), 36%; in assay [1] (at 50.0 µM), 52.8%; in assay [2] (setting [7]), 22%; in assay [2] (setting [8]), 44%; in assay [2] (at 50.0 µM), 25.5%. Besides, the growth inhibition in assay [3] (setting [7]) was 11%; in assay [3] (setting [8]), 38%; in assay [3] (at 50.0 µM) it was 30.9%; in assay [4] (setting [7]), -8%; in assay [4] (setting [8]) it was 39%; in assay [4] (at 50.0 µM), 54.2%. Also, the growth inhibition in assay [5] (setting [7]) was 3%; in assay [5] (setting [8]), 17%; in assay [5] (at 50.0 µM), 38.2%; in assay [6] (setting [7]), 12%; in assay [6] (setting [8]), 47%; in assay [6] (at 50.0 µM) it was 59.1%.

Regarding `CC(=O)Oc1ccc(-c2ccccc2)cc1Br`, the growth inhibition in assay [1] (setting [7]) is 8%; in assay [1] (setting [8]) it was 99% (active); in assay [1] (at 50.0 µM), 93.6% (active); in assay [2] (setting [7]) it was -27%; in assay [2] (setting [8]) it was 98% (active); in assay [2] (at 50.0 µM) it was 96.2% (active). Further, the growth inhibition is 6% in assay [3] (setting [7]); 97% (active) in assay [3] (setting [8]); 91.5% (active) in assay [3] (at 50.0 µM); 7% in assay [4] (setting [7]); 95% (active) in assay [4] (setting [8]); 85.1% (active) in assay [4] (at 50.0 µM). The growth inhibition in assay [5] (setting [7]) is 10%; in assay [5] (setting [8]) it was 98% (active); in assay [5] (at 50.0 µM), 94.2% (active); in assay [6] (setting [7]) it was 11%; in assay [6] (setting [8]), 99% (active); in assay [6] (at 50.0 µM) it was 98.1% (active).
